Assay results taken from PubChem BioAssay (NCATS).
Inconclusive results are not listed. Activity calls are given as the source filed them. Calls follow the shape of the dose curve; as a rule, active = well fitted inhibition curve with a large enough effect; inconclusive = small, poorly fitted or top-dose-only effect; inactive = flat fitted curve, though single readings scatter.

system: CRL-7250; test: qHTS assay to identify novel small-molecules to repurpose for Merkel cell carcinoma treatment (AID 1296009); details: MCC and control cell lines, CellTiter-Glo viability, 72 h; at 44.8 µM (top of the series) unless noted; also: nearly all actives have a fitted effect of over 60% in size
In short: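 Viability readout: ATP luminescence (CellTiter-Glo) after 72 hr drug exposure at 37 degree celsius. Dose-response format was 8 points for NPC and 11 points for MIPE; data normalized to in-plate controls.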

| SMILES | outcome |
| --- | --- |
| COc1ccccc1OC(=O)Oc1ccccc1OC | inactive |
| Cc1cn([C@H]2C[C@H](F)[C@@H](CO)O2)c(=O)[nH]c1=O | inactive |
| COc1ccc(-c2nc3ccc(C4=NNC(=O)CC4C)cc3[nH]2)cc1 (stereo unspecified) | inactive |
| CN(C)CCOc1ccccc1Cc1ccccc1 | inactive |
| O=C(/C=C/c1ccccc1)NCCO | inactive |
| O=C(O)CCC(=O)c1ccc(-c2ccccc2)cc1 | inactive |
| NCCc1cnc[nH]1 | inactive |
| C[C@H]1C[C@H]2[C@@H]3CCC4=CC(=O)C=C[C@]4(C)[C@@]3(Cl)[C@@H](O)C[C@]2(C)[C@@]1(O)C(=O)CO | inactive |
| CCN(CC)C(=O)c1cccc(C)c1 | inactive |
| CN(C)C/C=C(/c1ccc(Br)cc1)c1cccnc1 | inactive |
| O=C(O)c1cccc(-c2noc(-c3ccccc3F)n2)c1 | inactive |
| CCC(=O)O[C@]1(C(=O)COC)[C@@H](C)C[C@H]2[C@@H]3CCC4=CC(=O)C=C[C@]4(C)C3(F)[C@@H](O)C[C@@]21C (stereo partly specified) | inactive |
| CCOC(=O)C1=C[C@]2(CC)CCCN3CCc4c(n1c1ccccc41)[C@@H]32 | inactive |
| CN1CCOC(c2ccccc2)c2ccccc2C1 (stereo unspecified) | inactive |
| NS(=O)(=O)c1cc2c(cc1Cl)NCNS2(=O)=O | inactive |
| CCOC(=O)c1ccc(OC(=O)CCCCCN=C(N)N)cc1 | inactive |
| C[C@]12CCC(=O)C=C1[C@@H]1C[C@@H]1[C@H]1[C@@H]3[C@@H]4C[C@@H]4[C@@]4(CCC(=O)O4)[C@@]3(C)CC[C@@H]12 | inactive |
| CCCCCCCCCCCCOS(=O)(=O)O | inactive |

| SMILES | outcome |
| --- | --- |
| CN1CCC(OC(c2ccccc2)c2ccccc2)CC1 | inactive |
| COc1cc([C@H]2Oc3cc([C@H]4Oc5cc(O)cc(O)c5C(=O)[C@@H]4O)ccc3O[C@@H]2CO)ccc1O | inactive |
| CCN(CC)CC(=O)OCC(=O)[C@@]1(O)CC[C@H]2[C@@H]3CCC4=CC(=O)CC[C@]4(C)[C@H]3[C@@H](O)C[C@@]21C | inactive |
| N#Cc1cc(NC(=O)C(=O)O)c(Cl)c(NC(=O)C(=O)O)c1 | inactive |
| CCOC(=O)[C@H](CCc1ccccc1)N[C@H]1CS[C@H](c2cccs2)CN(CC(=O)O)C1=O | inactive |
| CCN(CC)C(=O)N1CCN(C)CC1 | inactive |
| O=C1[C@H]2CCCC[C@H]2C(=O)N1CCCCN1CCN(c2nsc3ccccc23)CC1 | inactive |
| O=C(O)CN(CCOCCOCCN(CC(=O)O)CC(=O)O)CC(=O)O | inactive [at 0.588 µM] |
| C=C1C(=C/C=C2\CCC[C@]3(C)[C@@H]([C@H](C)/C=C/[C@@H](O)C4CC4)CC[C@@H]23)C[C@@H](O)C[C@@H]1O | inactive |
| N[C@@H](Cc1c[nH]c2ccc(O)cc12)C(=O)O | inactive |
| O=C(NCC1CN(c2ccc(N3CCOCC3=O)cc2)C(=O)O1)c1ccc(Cl)s1 (stereo unspecified) | inactive |
| NCCNC(=O)c1ccc(Cl)cn1 | inactive |
| CC1(C)CO[C@@H](CC(=O)O)CN1 | inactive |
| C[C@@H]1CC[C@@]2(OC1)O[C@H]1C[C@H]3[C@@H]4CC[C@H]5C[C@@H](O)CC[C@]5(C)[C@H]4CC(=O)[C@]3(C)[C@H]1[C@@H]2C | inactive [at 4.96 µM] |
| Cc1c(N(C)C)c(=O)n(-c2ccccc2)n1C | inactive |
| CC(C)(C)c1ccc(C(=O)CCCCl)cc1 | inactive |
| NC(CSCC(=O)O)C(=O)O (stereo unspecified) | inactive |
| CCOC(=O)OC(C)OC1=C(C(=O)Nc2ccccn2)N(C)S(=O)(=O)c2ccccc21 (stereo unspecified) | inactive |
